Read-out in experiment [1]: Human Leukocyte Antigen - DR isotype (HLADR), HLA-DRA (gene 3122)
Put plainly: BSK_BE3C_HLADR: BioMAP Diversity Plus: BE3C Assay for Human Leukocyte Antigen - DR isotype (HLADR) Biomarker Activity (AID 2283032). The note with it: primary human bronchial epithelial cells; actives raise or lower the signal. The essentials: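 Signal came from an ELISA for HLA-DR in human bronchial epithelial primary cells harvested 24 h after treatment; gain- and loss-of-signal fitting used DMSO controls as reference.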

Read-out in experiment [2]: Vascular cell adhesion molecule 1 (VCAM1), VCAM1 (gene 7412)
Briefly: BSK_4H_VCAM1: BioMAP Diversity Plus: 4H Assay for Vascular cell adhesion molecule 1 (VCAM1) Biomarker Activity (AID 2283033).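 As to outcome: cell-surface VCAM-1 protein measured by ELISA.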 The note with it: primary human endothelial cells (HUVEC); actives raise or lower the signal. The essentials: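 Endpoint derived from bidirectional fitting against DMSO controls of VCAM-1 ELISA signal in umbilical vein endothelial cells sampled at 24 h following treatment.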

Read-out in experiment [3]: Interferon-gamma inducible Protein 10 (IP10), CXCL10 (gene 3627)
Briefly: BSK_BE3C_IP10: BioMAP Diversity Plus: BE3C Assay for Interferon-gamma inducible Protein 10 (IP10) Biomarker Activity (AID 2283034). The note with it: primary human bronchial epithelial cells; actives raise or lower the signal. In short, it runs like this: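 Using primary human bronchial epithelial cultures, the assay captures IP-10 by ELISA one day (24 h) after exposure. Parallel SRB staining of total protein flags overt cytotoxicity. Fits run bidirectionally relative to DMSO.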

Read-out in experiment [4]: Monokine induced gamma interferon (MIG), CXCL9 (gene 4283)
Put plainly: BSK_BE3C_MIG: BioMAP Diversity Plus: BE3C Assay for Monokine induced gamma interferon (MIG) Biomarker Activity (AID 2283035).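 Also: MIG protein measured by ELISA in BE3C cultures after 24 h of dosing.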 As to conditions: primary human bronchial epithelial cells; actives raise or lower the signal. In short, it runs like this: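 MIG level was determined by ELISA after 24 h chemical treatment of primary human bronchial epithelial cells. Values were fitted bidirectionally with DMSO as the negative control and activity baseline.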

Read-out in experiment [5]: Transforming growth factor beta 1 (TGFb1), TGFB1 (gene 7040)
Briefly: BSK_BE3C_TGFb1: BioMAP Diversity Plus: BE3C Assay for Transforming growth factor beta 1 (TGFb1) Biomarker Activity (AID 2283036;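 also: TGF-b1 protein level measured by ELISA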). As to conditions: primary human bronchial epithelial cells; actives raise or lower the signal. The essentials: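 In this human primary bronchial epithelial system, an ELISA quantified TGF-b1 one day after dosing. Endpoint changes in either direction were fitted relative to DMSO.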

Read-out in experiment [6]: urokinase plasminogen activator (uPA), PLAU (gene 5328)
Put plainly: BSK_BE3C_uPA: BioMAP Diversity Plus: BE3C Assay for urokinase plasminogen activator (uPA) Biomarker Activity (AID 2283038).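 Also: uPA protein level quantified by ELISA in cell cultures; uPA read one day after compound addition.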 The note with it: primary human bronchial epithelial cells; actives raise or lower the signal. The essentials:
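Measured by ELISA: uPA from human primary bronchial epithelial cells 24 h after chemical treatment. Values derive from bidirectional curve fitting with DMSO serving as negative control. Total protein by SRB staining in parallel wells flagged overt cytotoxicity.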

Read-out in experiment [7]: Urokinase-type plasminogen activator receptor (uPAR), PLAUR (gene 5329)
Put plainly: BSK_BE3C_uPAR: BioMAP Diversity Plus: BE3C Assay for Urokinase-type plasminogen activator receptor (uPAR) Biomarker Activity (AID 2283039).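 Also: uPAR protein level measured by ELISA on the cells; cells exposed to compound for one day before measurement.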 As to conditions: primary human bronchial epithelial cells; actives raise or lower the signal. The essentials: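 A uPAR ELISA serves as the readout, taken 24 h after treating primary human bronchial epithelial cells. Responses in either direction are fitted against DMSO, which defines baseline activity.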

Read-out in experiment [8]: Interleukin-6 (IL6), IL6 (gene 3569)
Put plainly: BSK_CASM3C_IL6: BioMAP Diversity Plus: CASM3C Assay for Interleukin-6 (IL6) Biomarker Activity for (AID 2283040). As to conditions: primary human coronary artery smooth muscle cells; actives raise or lower the signal.

Read-out in experiment [9]: Tissue plasminogen activator (tPA), PLAT (gene 5327)
Briefly: BSK_BE3C_tPA: BioMAP Diversity Plus: BE3C Assay for Tissue plasminogen activator (tPA) Biomarker Activity (AID 2283041).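 Also: tPA level quantified by ELISA one day after compound addition.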 As to conditions: primary human bronchial epithelial cells; actives raise or lower the signal. The essentials: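 Bidirectional curve fitting relative to DMSO defined activity, with tPA detected by ELISA in chemically treated human bronchial epithelial primary cells at 24 hours.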

Read-out in experiment [10]: Interleukin-8 (IL8), CXCL8 (gene 3576)
Put plainly: BSK_CASM3C_IL8: BioMAP Diversity Plus: CASM3C Assay for Interleukin-8 (IL8) Biomarker Activity (AID 2283042).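 Also: IL-8 protein level quantified by ELISA.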 As to conditions: primary human coronary artery smooth muscle cells; actives raise or lower the signal.

Read-out in experiment [11]: Human Leukocyte Antigen - DR isotype (HLADR), HLA-DRA (gene 3122)
Put plainly: BSK_CASM3C_HLADR: BioMAP Diversity Plus: CASM3C Assay for Human Leukocyte Antigen - DR isotype (HLADR) Biomarker Activity (AID 2283043).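 Also: cell-surface HLA-DR protein level quantified by ELISA.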 As to conditions: primary human coronary artery smooth muscle cells; actives raise or lower the signal.

Read-out in experiment [12]: Macrophage colony-stimulating factor (MCSF), CSF1 (gene 1435)
Briefly: BSK_CASM3C_MCSF: BioMAP Diversity Plus: CASM3C Assay for Macrophage colony-stimulating factor (MCSF) Biomarker Activity (AID 2283044).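 Also: M-CSF protein amount quantified by ELISA after 24 h exposure.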 The note with it: primary human coronary artery smooth muscle cells; actives raise or lower the signal.

Read-out in experiment [13]: Low-density lipoprotein receptor (LDLR), LDLR (gene 3949)
Put plainly: BSK_CASM3C_LDLR: BioMAP Diversity Plus: CASM3C Assay for Low-density lipoprotein receptor (LDLR) Biomarker Activity (AID 2283045).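 Also: LDLR protein level on the cell surface quantified by ELISA.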 The note with it: primary human coronary artery smooth muscle cells; actives raise or lower the signal.

Read-out in experiment [14]: Monocyte Chemoattractant Protein-1 (MCP1), CCL2 (gene 6347)
Briefly: BSK_CASM3C_MCP1: BioMAP Diversity Plus: CASM3C Assay for Monocyte Chemoattractant Protein-1 (MCP1) Biomarker Activity (AID 2283046).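 Also: MCP-1 level quantified by ELISA 24 h after dosing.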 As to conditions: primary human coronary artery smooth muscle cells; actives raise or lower the signal.

A short description of experiment [15]: BSK_CASM3C_Proliferation: Cell Proliferation Assessment in the BioMAP Diversity Plus: CASM3C Assay (AID 2283047).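 Also: sulforhodamine B total protein stain as relative cell number at 560 nm; sub-confluent cells exposed 48 h before staining; fitted both ways against DMSO so gain or loss of cell number.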 The note with it: primary human coronary artery smooth muscle cells.
Read-out in experiment [16]: Monokine induced gamma interferon (MIG), CXCL9 (gene 4283)
Put plainly: BSK_CASM3C_MIG: BioMAP Diversity Plus: CASM3C Assay for Monokine induced gamma interferon (MIG) Biomarker Activity (AID 2283048).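 Also: MIG protein level measured by ELISA.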 The note with it: primary human coronary artery smooth muscle cells; actives raise or lower the signal.

Read-out in experiment [17]: serum amyloid A (SAA), SAA1 (gene 6288)
Briefly: BSK_CASM3C_SAA: BioMAP Diversity Plus: CASM3C Assay for serum amyloid A (SAA) Biomarker Activity (AID 2283049).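 Also: SAA protein level quantified by ELISA.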 As to conditions: primary human coronary artery smooth muscle cells; actives raise or lower the signal.

Experiment [18] can be described thus: BSK_CASM3C_SRB: Viability Assessment in the BioMAP Diversity Plus: CASM3C Assay (AID 2283050).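 Also: cells exposed to compound for 24 h.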 The note with it: primary human coronary artery smooth muscle cells.
Read-out in experiment [19]: Thrombomodulin, THBD (gene 7056)
Put plainly: BSK_CASM3C_Thrombomodulin: BioMAP Diversity Plus: CASM3C Assay for Thrombomodulin Biomarker Activity (AID 2283051).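 Also: thrombomodulin protein level measured by ELISA 24 h after dosing.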 The note with it: primary human coronary artery smooth muscle cells; actives raise or lower the signal.

Read-out in experiment [20]: Plasminogen activator inhibitor-1 (PAI1), SERPINE1 (gene 5054)
Briefly: BSK_BE3C_PAI1: BioMAP Diversity Plus: BE3C Assay for Plasminogen activator inhibitor-1 (PAI1) Biomarker Activity (AID 2283037). The note with it: primary human bronchial epithelial cells; actives raise or lower the signal. The essentials:
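PAI-1 biomarker levels in treated human bronchial epithelial cells are determined by ELISA at 24 h. Both increases and decreases relative to DMSO are fitted.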

SMILES strings stand for the structures. Activity calls are given as the source filed them. The calls were made as follows: active = hit-call score of the fitted dose curve at least 0.9, where 1 is the maximum; inactive = score below 0.9.

For the molecule `Cc1cccc(N)c1N`, the outcome in [1], in [3], in experiment [4], in experiment [5], in [6] and in experiment [7] was inactive. For the same molecule, the outcome in experiment [8], in experiment [9], in experiment [10], in experiment [11], in experiment [13] and in [14] was inactive. For the same molecule, the result in experiment [15], in experiment [16], in experiment [17] and in experiment [18] was inactive. In addition, the half-maximal activity concentration (AC50) in [2] was 13.6 µM (active); in experiment [12], 3.73 µM (active); in experiment [19], 9.78 µM (active).

Turning to `CCOC(=O)[C@]1(c2ccccc2)Oc2ccccc2[C@@H]1N`, the AC50 in experiment [1] was 20 µM (active); in experiment [2], 7.44 µM (active); in experiment [11], 31 µM (active); in [13], 23.4 µM (active). Moreover, the outcome in [3], in experiment [4], in [5], in experiment [20], in [6] and in experiment [7] was inactive. For the same molecule, the result in experiment [8], in experiment [9], in [10], in experiment [12], in [14] and in experiment [15] was inactive. Further, the result in experiment [16], in [17], in experiment [18] and in [19] was inactive.

On to `CS(=O)(=O)NC(=O)c1cc(Oc2ccc(C(F)(F)F)cc2Cl)ccc1[N+](=O)[O-]`, for which the outcome in [1], in experiment [2], in experiment [3], in [4], in experiment [5] and in experiment [20] was inactive. Moreover, the result in experiment [6], in [7], in experiment [8], in experiment [9], in experiment [10] and in experiment [12] was inactive. Moreover, the result in experiment [13], in experiment [14], in experiment [15], in experiment [16], in experiment [17] and in experiment [18] was inactive. The outcome in experiment [19] was inactive. Also, the AC50 in experiment [11] is 20 µM (active).

Take `O=P(OCCCl)(OCCCl)OCCCl`: the result in experiment [1], in experiment [2], in experiment [3], in experiment [4], in experiment [5] and in [20] was inactive. Further, the result in [6], in [7], in experiment [8], in experiment [9], in experiment [10] and in experiment [11] was inactive. For the same molecule, the result in [12], in [13], in [14], in [15], in experiment [16] and in [17] was inactive. In addition, the result in experiment [18] and in experiment [19] was inactive.

For the molecule `Cc1cc(N=Nc2ccccc2C)ccc1N`, the outcome in experiment [1], in experiment [3], in [4], in experiment [5], in [6] and in [7] was inactive. For the same molecule, the result in experiment [8], in [9], in experiment [10], in experiment [11], in experiment [12] and in experiment [13] was inactive. For the same molecule, the result in [14], in experiment [16], in [17] and in experiment [18] was inactive. Also, the AC50 in experiment [2] was 33.1 µM (active); in [20] it was 12 µM (active); in experiment [15], 23.6 µM (active); in [19], 10.7 µM (active).

As for `Cc1ccc(N=C=O)cc1N=C=O`, the result in experiment [1], in experiment [2], in experiment [4], in experiment [5], in [20] and in experiment [6] was inactive. Further, the result in experiment [7], in [8], in experiment [9], in experiment [10], in [12] and in experiment [13] was inactive. In addition, the result in experiment [14], in [16], in experiment [17], in experiment [18] and in experiment [19] was inactive. Also, the AC50 in experiment [3] is 20 µM (active); in experiment [11], 28.5 µM (active); in [15], 20 µM (active).

As to `CCCCCCCCOC(=O)c1ccc(C(=O)OCCCCCCCC)c(C(=O)OCCCCCCCC)c1`, the outcome in experiment [1], in [2], in [3], in experiment [4], in [5] and in experiment [20] was inactive. Also, the result in experiment [6], in experiment [7], in [8], in [9], in [10] and in [11] was inactive. Further, the result in experiment [12], in experiment [13], in experiment [14], in experiment [15], in experiment [16] and in experiment [17] was inactive. For the same molecule, the outcome in experiment [18] and in experiment [19] was inactive.

The values are drawn from PubChem BioAssay (EPA / NIEHS).
